# High-throughput results as filed in PubChem.
# D2 PAM-1: positive allosteric modulators of human D2 dopamine receptor | P14416 | DiscoveRx D2 beta-arrestin cells, luminescence, 90 min; 100% = 57 uM dopamine signal | potentiation, % (concentration not given with the values) | 0.23% of 360,000 active | AID 624464; in the data active means potentiation above about 50%
# Target sequence (P14416 whole entry, looked up): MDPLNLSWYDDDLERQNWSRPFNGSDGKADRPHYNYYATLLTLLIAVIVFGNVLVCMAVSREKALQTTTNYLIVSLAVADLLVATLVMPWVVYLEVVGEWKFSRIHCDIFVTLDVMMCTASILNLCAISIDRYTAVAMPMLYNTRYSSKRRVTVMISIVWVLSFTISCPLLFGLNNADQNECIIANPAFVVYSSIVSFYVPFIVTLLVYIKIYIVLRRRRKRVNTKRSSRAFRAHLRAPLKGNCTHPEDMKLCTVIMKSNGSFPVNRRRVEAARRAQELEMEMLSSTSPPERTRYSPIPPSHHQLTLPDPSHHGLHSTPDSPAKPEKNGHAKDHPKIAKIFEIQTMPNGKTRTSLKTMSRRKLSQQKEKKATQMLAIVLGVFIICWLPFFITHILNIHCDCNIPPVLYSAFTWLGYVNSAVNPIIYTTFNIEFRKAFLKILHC
#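 D2 cells co-treated with compound plus 50 nM dopamine (EC20) for 90 min at 37 deg C to detect potentiation. Beta-arrestin recruitment was read as enzyme-fragment luminescence after 1 h at ambient temperature. Full response was set by 57 uM dopamine.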
# D2 antagonist: D2 dopamine receptor (human) antagonism; HEK293 TREx D2 cells, calcium flux, dopamine EC80; P14416; inhibition, % at 10 µM; 2% of 340,000 active; AID 485344; in the data active means inhibition above about 30%; inactive means below that, where a call was filed; further: 0% is about no effect
#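 Inhibition of EC80 dopamine-driven calcium flux, recorded kinetically, defines activity here; cells are a tetracycline-induced HEK293 T-REx line expressing force-coupled D2.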
# D2 PAM-2: positively modulates the human D2 dopamine receptor allosterically. potentiation, % at 10 µM. 0.34% of 340,000 active. HEK293 T-REx D2, calcium flux, EC20 dopamine potentiation. P14416;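 active means potentiation over 3 SD above the plate norm, cut at about 30% in these data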; further: 0% is about no effect
#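 Calcium flux readout, no-wash dye, 1 read/s. Inducible HEK293 Trex D2 line, overnight 30 C. Compound alone 180 s (agonist flags), then EC20 dopamine, another 180 s to score potentiation.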
# D2 ag-1: human D2 receptor agonism in beta-arrestin assay; P14416; DiscoveRx PathHunter D2 beta-arrestin, luminescence, 90 min; 100% = 57 uM dopamine signal; activation, % (concentration not given with the values); 0.084% of 360,000 active; AID 624465; in the data active means activation above about 40%
#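 DiscoveRx PathHunter D2 beta-arrestin cells (2,100/well) attached overnight, then compound-stimulated 90 min at 37 C in HBSS/10 mM HEPES/0.1% Tween-20 buffer; beta-galactosidase complementation read by luminescence after 1 h at ambient temperature. Dopamine 57 uM final (EC100) as control.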
# D2 ag-2: D2 dopamine receptor (human) agonism; P14416; HEK293 T-REx D2 cells, calcium flux agonist mode; activation, % at 2 µM; 0.53% of 340,000 active; AID 485358;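 active means activation over 3 SD above normal in the single-dose calcium agonist read, cut at about 30% in these data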; further: 0% is about no effect
#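 Calcium-flux readout, 1 cycle/sec over 180 s following compound pin transfer, in inducible HEK293 Trex D2 cells (force-coupled); dopamine controls included. Positive calcium responses during this window marked compounds as potential agonists.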
# * marks the source's active call; other numbers are inactive results; u = inconclusive; x = not tested or not shown. Compounds with a hit are over-represented: about 2.4% of the library has one in this group of screens.
SMILES,D2 PAM-1,D2 antagonist,D2 PAM-2,D2 ag-1,D2 ag-2
COC(=O)c1nn(-c2cccc(C)c2)c2nnc(Cc3ccccc3)c(=O)n12,11.4,63.1*,-12.0,4.6,-0.4
Cc1ccc(-c2cn(-c3ccccc3)c(SCC(N)=O)n2)cc1C,5.7,10.3,-7.1,-2.6,-1.5
O=C(CCN1CCN(C(=O)c2ccco2)CC1)Nc1ccc(F)cc1,-13.4,11.3,-26.7,0.2,33.5*
CCOc1ccc2c(c1)C(C)=CC(C)(C)N2C(=O)Nc1ccccc1,13.6,1.9,33.8*,6.2,-0.2
COC(CNC(=O)c1cccc2c1C(=O)N(Cc1cccnc1)C2)OC,-23.9,-4.2,0.1,-4.8,-1.6
CCCc1cc(N2CCCC(C(=O)NCc3ccc4c(c3)OCO4)C2)n2ncnc2n1 (configuration not stated),6.1,3.7,36.0*,3.6,-0.5
CC(=O)Nc1ccc(N=Cc2c(O)c(C(=O)Nc3ccccc3)cc3ccccc23)cc1,0.8,18.8,-18.6,9.1,64.8*
CN(C)c1ccc(/C=C/C(=O)c2cccnc2)cc1,-7.0,-12.1,-8.7,0.5,59.1*
NC(=O)c1cccc2c3c([nH]c12)CCCC3,-17.3,-5.8,-3.6,-3.1,-0.2
Oc1ccccc1N1CCN(CC(O)COC2CCCc3ccccc32)CC1 (configuration not stated),-7.9,40.1*,-21.7,-1.3,10.9
O=S(=O)(c1ccc(Cl)cc1)N(CCCN1CCOCC1)Cc1cccs1,-18.5,42.8*,-24.3,2.7,-0.2
COc1ccccc1OCCCCN1CCN(c2ccccc2OC)CC1,-35.9,3.9,7.4,-2.7,0.9
COc1ccc(CCNC(=O)CCc2c(C)c3cc4c(C)coc4c(C)c3oc2=O)cc1OC,x,x,7.9,x,0.6
Cc1ccc(S(=O)(=O)N(Cc2ccccc2)Cc2ccco2)cc1,-7.3,32.5*,-10.0,-4.7,-0.2
COc1ccccc1NC(=O)C1=C(C)Nc2c(C(=O)Nc3ccc(F)cc3)cnn2C1c1cccc([N+](=O)[O-])c1 (configuration not stated),x,x,3.1,x,x
CCC(Sc1nc2nccnc2c(=O)n1Cc1ccc(OC)cc1)C(=O)NC1CCCCC1 (configuration not stated),x,x,1.6,x,0.2
COC(=O)[C@@H]1[C@H]2C[C@H]3c4[nH]c5ccccc5c4CCN3C[C@@H]2CC[C@@H]1O,-34.4,58.1*,-24.5,-2.7,0.1
CCN(CC)c1ccc(NC(=O)c2cccc(OC)c2)c(C)c1,-8.1,2.8,9.7,-2.8,0.0
COc1ccccc1N1CCN(C(=O)Cn2ncc3c2-c2cc(C)ccc2OC3)CC1,x,x,-0.7,x,0.6
O=C(NCCS(=O)(=O)N1CCN(c2cccc(Cl)c2)CC1)C1CCCC1,-20.8,-3.4,-2.3,-2.6,0.4
CCOc1cc(C=O)ccc1OCCSc1ccc(C)cc1,2.2,39.6*,-8.3,-3.5,0.7
COc1cccc(C(=O)O/N=C(\N)c2ccc(C)cc2)c1,u,-12.3,13.2,-0.2,-0.7
O=C(c1ccc2noc(-c3ccccc3)c2c1)N1CCN(c2ccccc2)CC1,71.9*,-3.2,-3.9,u,0.4
O=C(CCCN1CCC(O)(c2ccc(Br)cc2)CC1)c1ccc(F)cc1,-33.0,78.5*,-20.4,-3.9,1.0
NC(=O)c1ccc(NC(=O)CSc2nnc(C3CC3)n2C2CC2)cc1,1.8,x,x,3.3,x
SMILES,D2 PAM-1,D2 antagonist,D2 PAM-2,D2 ag-1,D2 ag-2
O=C(COC(=O)c1ccc(Cl)c(S(=O)(=O)N2CCCCC2)c1)NCC1CCCCC1,-1.6,43.8*,-7.3,-1.4,-0.8
COC(=O)c1sccc1S(=O)(=O)N1CCN(c2cccc(C)c2)C(C)C1 (configuration not stated),x,x,-5.6,x,2.1
O=C(NCCCN1CCN(c2ccc(F)cc2)CC1)c1ccc2nc(Cc3ccccc3)oc2c1,x,x,-17.2,x,2.5
COc1cccc(C(=O)O/N=C(\N)c2ccncc2)c1,59.4*,12.5,-2.6,9.5,-0.2
CC(CNC(=O)Cn1ccc2cc(S(=O)(=O)N3CCCCC3)ccc21)c1ccccc1 (configuration not stated),x,x,-2.0,x,0.6
Cc1ccc(CSCc2ccc(C(=O)NCCc3ccc(Cl)cc3)o2)cc1,x,x,-0.7,x,0.9
COc1ccc(C2CC(=O)c3c([nH]c(C(=O)OC4CCCCCC4)c3C)C2)cc1OC (configuration not stated),x,x,-3.5,x,0.3
CN(CC(=O)N1CC=C(c2ccccc2)CC1)S(=O)(=O)c1ccc2c(c1)c(=O)n(C)c(=O)n2C,-19.0,30.8*,4.3,3.6,-1.0
CCn1c(SCC(=O)Nc2cccc(Cl)c2)nnc1-c1nonc1NC(C)=O,x,x,18.0,x,-2.0
Cc1ccc(S(=O)(=O)N(C)C)cc1NC(=S)NC12CC3CC(CC(C3)C1)C2,-8.2,77.8*,-24.1,-3.3,0.2
COc1cc(/C=C(/C(=O)O)c2ccc(-c3ccccc3)cc2)cc(OC)c1OC,4.9,-17.1,30.4*,8.2,-1.3
CCOc1ccc(Oc2nc(NCC(C)C)nc(NC(C)(C)C)n2)nn1,x,x,3.2,x,4.3
CCn1nc(C)c(CN2CCC(C(=O)Nc3cccc(-c4cccc(F)c4)c3)CC2)c1C,-4.6,37.8*,-18.3,2.5,-1.7
CCc1cc(=O)oc2c(CN3CCN(C)CC3)c(O)c(Cl)cc12,7.8,2.0,34.9*,3.6,-0.1
COc1ccc(C2=CC(=O)C[C@H](c3ccc(OC)cc3)C2)cc1,-7.6,x,-0.2,-2.1,x
Cc1ccc(S(=O)(=O)N(Cc2ccc(F)cc2)Cc2ccco2)cc1,-3.0,-17.7,-16.7,2.9,-0.2
CCC(C)c1ccccc1N1CC(C(=O)N2CCN(S(=O)(=O)c3cccc([N+](=O)[O-])c3)CC2)CC1=O (configuration not stated),8.0,35.8*,-8.1,3.7,0.7
C=CCn1c(COc2ccc(F)cc2)nnc1SC(C)C(=O)NCC1CCCO1 (configuration not stated),-6.5,61.3*,-12.6,-4.0,-0.3
C=CCc1ccccc1OCC(O)CN1CCN(Cc2ccc3c(c2)OCO3)CC1 (configuration not stated),-14.5,63.8*,-24.2,1.6,0.6
CCOc1ccc(NC(=O)c2sccc2-n2cccc2)cc1,-9.0,5.0,64.5*,-5.0,-1.0
COc1ccc(-n2nc(-c3ccc(C)cc3)c3cnc4cc(F)c(F)cc4c32)cc1,x,x,-4.9,x,0.1
COc1ccc(Cc2nnc(NC(=O)c3ccc(OC)c(OC)c3)s2)cc1OC,-5.5,-3.3,24.9,-3.9,-0.4
Cc1ccn2c(c1)nc(=O)c1cc(S(=O)(=O)N3CCC(C)CC3)c(Cl)cc12,x,x,-4.0,x,-0.5
O=S(=O)(Nc1ccc(C(F)(F)F)cc1)c1ccc2c(c1)OCCO2,x,x,9.3,x,1.4
Cc1ccnc2c1ccc1c(C)ccnc12,-24.7,43.2*,-18.4,-5.3,1.0
